Several values for one entry are separate records, joined by “and”; a condition that tells them apart may be missing. Identical values can stand only once.

Common to all, as to type: functional
Assay [1] has as its target Solute carrier family 2, facilitated glucose transporter member 1 (Homo sapiens) (UniProt P11166). The assay is described as follows: ST_JUDE_LEISH: Cytotoxicity at 2uM final concentration against transgenic Leishmania Mexicana promastigotes LmGLUT1 that are glucose transport deficient and complemented with the human glucose transporter GLUT1. Activity is measured by DNA content using SYBR green in vitro.

For assay [2], the target named is Hexose transporter 1 (Plasmodium falciparum) (UniProt O97467). In words: ST_JUDE_LEISH: Cytotoxicity at 2uM final concentration against transgenic Leishmania Mexicana promastigotes LmPfHT that are glucose transport deficient and complemented with the Plasmodium falciparum hexose transporter. Activity is measured by DNA content using SYBR green in vitro.
The target in assay [3] is Glucose transporter (Leishmania mexicana) (UniProt O61059). The assay is described as follows: ST_JUDE_LEISH: Cytotoxicity at 2uM final concentration against transgenic Leishmania Mexicana promastigotes LmGT2 that are glucose transport deficient and complemented with the L. Mexicana glucose transporter 2. Activity is measured by DNA content using SYBR green in vitro.

Chain of Solute carrier family 2, facilitated glucose transporter member 1 (Homo sapiens) (P11166 whole entry): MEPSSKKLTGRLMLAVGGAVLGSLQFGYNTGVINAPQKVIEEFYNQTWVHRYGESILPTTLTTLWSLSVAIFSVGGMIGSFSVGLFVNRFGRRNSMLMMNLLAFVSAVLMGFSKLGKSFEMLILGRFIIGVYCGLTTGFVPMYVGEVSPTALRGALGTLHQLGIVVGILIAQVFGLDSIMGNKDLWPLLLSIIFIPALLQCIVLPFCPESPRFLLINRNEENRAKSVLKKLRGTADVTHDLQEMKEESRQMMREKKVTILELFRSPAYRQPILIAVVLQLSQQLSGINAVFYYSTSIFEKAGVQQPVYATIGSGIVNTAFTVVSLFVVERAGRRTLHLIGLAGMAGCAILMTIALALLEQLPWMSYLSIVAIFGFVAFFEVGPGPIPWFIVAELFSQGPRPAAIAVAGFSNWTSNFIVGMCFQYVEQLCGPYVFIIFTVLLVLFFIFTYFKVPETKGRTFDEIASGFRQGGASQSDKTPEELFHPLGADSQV

Regarding `Cc1cccc2nc(-c3cccc(-c4ccc(NC(=O)Cc5ccccn5)cc4)c3)[nH]c12`, the inhibition came to 4.3% in assay [1], 2.5% in assay [2] and 2.64% in assay [3].
On to `COc1cc(Nc2nccc(N3CCC(NC(=O)C(C)c4ccc(Cl)cc4)C3)n2)cc(OC)c1OC` (stereo not drawn), for which the inhibition in assay [1] was 0.95%; in assay [2], -0.55%; in assay [3], 1.19%.
For `CCc1cc2c(N)nc(N)nc2nc1-c1ccccc1` the same measures were 4.22%, 3.93% and 0.81%.
Regarding `CNC(=O)c1ccccc1Nc1nc(Nc2cccc(CS(C)(=O)=O)c2)ncc1C`, the values for the inhibition in assay [1], in assay [2] and in assay [3] were 3.44%, 11.9% and 8.04%, respectively.
For `CC(C)c1cccc(OCC2CCN(c3ncc(C(=O)Nc4ccccc4)cc3Cl)CC2)c1` the same measures were 2.96%, 1.07% and -2.66%.
The matching figures for `CN(C(=O)NCCc1ccccc1)C1CCN(CCCCCNC(=O)/C=C/c2ccc(Cl)c(Cl)c2)CC1`: 14.9%, 12% and 12.4%.
Regarding `O=c1cc(NCCCNCc2cc(Br)cs2)[nH]c2ccccc12`, the inhibition in assay [1] is 3.94%; in assay [2], 2.8%; in assay [3] it was 2.59%.
The matching figures for `CC1(C)CCCC(=Cc2ccc(Br)cc2)C1(O)Cn1ccnc1` (stereo not drawn): 27.9%, 20.9% and 13.5%.
For `CCOC(=O)c1c[nH]c2c(sc3cc(OC)ccc32)c1=O` the same measures were -0.83%, -0.51% and -0.47%.
For the compound `Cc1nnsc1C(=O)Nc1cccc(-c2ccc(-c3nc4cccc(C)c4[nH]3)s2)c1`, the results for the inhibition in assay [1], in assay [2] and in assay [3] were 1.88%, 1.77% and 3.82%, respectively.
Consider `O=C1OC2(CN1CC1CCN(Cc3ccc(O)c(Cl)c3)CC1)c1ccccc1-c1ccccc12`, for which the figures for the inhibition in assay [1], in assay [2] and in assay [3] were 8.04%, 6.3% and 3.94%, respectively.
The matching figures for `Cc1nc(-c2ccc(-c3ccc(C(=O)Nc4ccc(-n5ccnc5)c(N5CCN(C)CC5)c4)cc3)c(C)c2)no1`: 2.82%, 2.86% and 0.79%.
The matching figures for `Nc1nc2c(ncn2OC[C@H](CO)OCP(=O)(O)O)c(=O)[nH]1`: 0.43%, -1.69% and -1.85%.
For `O=C(Nc1cccc(C(F)(F)F)c1)c1ccc(S(=O)(=O)NCC2CCN(CC3CCCCC3)CC2)cc1` the same measures were 3.47%, 2% and 3.8%.
On to `Cc1cccc2nc(-c3ccc(-c4ccc(NC(=O)C(C)CN(C)C)cc4)s3)[nH]c12` (stereo not drawn), for which the inhibition in assay [1] worked out at 4.89%; in assay [2], 6.11%; in assay [3] it was 3.65%.
Consider `CCOC(=O)N1CCN(CCCCNc2c3ccc(Cl)cc3nc3ccc(OC)cc23)CC1`, for which the inhibition in assay [1] is 10.8%; in assay [2], 9.69%; in assay [3] it was 7.38%.
As to `Cc1cccc2nc(-c3ccc(-c4ccc(CNCCCN5CCCC5=O)cc4)cc3)[nH]c12`, the inhibition in assay [1] amounted to 7.88%; in assay [2] it was 5.8%; in assay [3], 4.42%.
In the case of `CC(=O)Nc1ccc(C(=O)N2CCN(c3ccnc4cc(Cl)ccc34)CC2)cc1`, the inhibition in assay [1] was 1.26%; in assay [2], -0.89%; in assay [3], -0.23%.
The matching figures for `COc1ccc2nccc([C@@H](O)CN3CCC(NCc4cc5c(F)ccc(F)c5[nH]4)CC3)c2n1`: 87.9%, 86.8% and 87.2%.
The matching figures for `CCCCCCCCCn1c(NCc2cc(Cl)ccc2O)nc2ccccc21`: 2.6%, 1.33% and 0.42%.
In the case of `CCOc1ccc(N2CCN(CCCCNC(=O)c3ccc(NC(=O)c4ccc(Cl)cc4)cc3)CC2)c(OCC)c1`, the inhibition in assay [1] came to 1.06%; in assay [2], 1.88%; in assay [3] it was 2.35%.
For `CNCc1cccc2nc(-c3csc(Cc4cc(Cl)ccc4OCC(C)C)n3)[nH]c12` the same measures were -0.53%, 0.5% and -0.08%.
For `COc1ccccc1C1CN(CCNC(=O)c2nc(C)c[nH]2)Cc2ccccc2O1` (stereo not drawn) the same measures were 0.43%, 2.02% and 5.66%.
`FC(F)(F)c1ccc(-c2ccc(CNC3CCN(CCN4CCOCC4)CC3)cc2)cc1`: the results for the inhibition in assay [1], in assay [2] and in assay [3] were 1.09%, 0.81% and 3.26%, respectively.
For `O=C(Nc1n[nH]c2nc(-c3ccco3)c(Br)cc12)c1ccc(CN2CCCC2)cc1` the same measures were 1.9%, 3.71% and 3.01%.
Regarding `COc1ccc2ncc(F)c(CCN3CC(O)C(CNCc4nc5c(cc4Cl)OCC(=O)N5)C3)c2n1` (stereo not drawn), the inhibition in assay [1] was 0.46% and 5.05% and 0.19%; in assay [2], -1.18% and 4.64% and 0.49%; in assay [3] it was -0.57% and 3.05% and -1.68%.
As to `O=C(Nc1cccc(C(F)(F)F)c1)N1CCOC(CCN2CCC(c3ccccc3)CC2)(c2ccc(Cl)c(Cl)c2)C1` (stereo not drawn), the inhibition in assay [1] stood at 1.69%; in assay [2], 1.44%; in assay [3] it was 0.72%.
On to `O=C(Nc1cccc(C(F)(F)F)c1)Nc1nc2ccc([N+](=O)[O-])cc2s1`, for which the results for the inhibition in assay [1], in assay [2] and in assay [3] were 4.59%, 4.44% and 0.91%, respectively.
For `COC(=O)c1cccc(C#CCCOCCCCCCNC[C@H](O)c2cc(Cl)c(N)c(Cl)c2)c1`, the figures for the inhibition in assay [1], in assay [2] and in assay [3] were 2.64%, 0.28% and 1.01%, respectively.
For `COc1ccc(CNc2ccnc(-n3cnc4cc(C)c(C)cc43)n2)cc1Cl` the same measures were 4.37%, 3.69% and 2.53%.
For `O=C(Nc1cccc(F)c1)N(Cc1ccc(-c2ccc(CN3CCNCC3)cc2)cc1)C1CCN(Cc2ccccc2)CC1` the same measures were -0.04%, -0.99% and -1.59%.
As for `Nc1c2ccccc2nc2ccc(Cl)cc12`, the values for the inhibition in assay [1], in assay [2] and in assay [3] were 14.6%, 16.4% and 9.04%, respectively.
For the compound `O=C(Nc1ccc(F)c(C(F)(F)F)c1)N[C@H]1CCN(CCCCCNC(=O)C2CC2c2ccc(Cl)c(Cl)c2)C1` (stereo partly drawn), the inhibition in assay [1] was -0.22%; in assay [2] it was -0.44%; in assay [3] it was -2.52%.
The matching figures for `Cc1ccc(C(=O)Nc2cc(C(F)(F)F)cc(C(F)(F)F)c2)cc1[N+](=O)[O-]`: 9.19%, 12.4% and 7.77%.
For `COc1ccc(-c2cnc(N)c(-c3ccc(O)c(OC)c3)c2)cn1` the same measures were 0.58%, 0.38% and 1.13%.
With `C=CCn1c(C)cc(C(=O)COc2ccc(S(=O)(=O)N3CCOCC3)cc2[N+](=O)[O-])c1C`, the results for the inhibition in assay [1], in assay [2] and in assay [3] were 2.97%, 0.91% and 0.84%, respectively.
